# Records with an inconclusive call do not appear. The source made the active and inactive calls. The call rests on the fitted dose curve; in most records, active means well fitted curve in the direction sought with a large enough effect in the signal ratio; inconclusive means small, poorly fitted or top-dose-only effect, or effect the other way, or a change in a side signal; inactive means no such curve, though single readings can be large or run the other way; the % refers to the signal ratio.
# Experiment: Validation of Assay for Modulators of Lamin A Splicing (AID 1459);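 further: cells exposed to compound for two days before reading; ratio rise marks activators and ratio drop marks inhibitors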
# Conditions: Lamin A splicing dual RFP/GFP fluorescence reporter; series mostly up to 9.22 µM
# Outline: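 S3 HeLa cells stably expressing a lamin A-EGFP splicing minigene and DsRed2 were seeded at 600 cells/well in Opti-MEM with 2% FBS, pin-dosed, and incubated 48 hrs at 37 °C, 5% CO2. Laser-scanning cytometry (488 nm) gave GFP/RFP total intensity ratio.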
row,Compound,outcome
1,COc1cc(CC(=O)O)ccc1O,inactive
2,NC(Cc1cccc(-c2ccccc2CP(=O)(O)O)c1)C(=O)O (configuration not stated),inactive
3,Cn1c(=O)c2[nH]c(C3CCCC3)nc2n(C)c1=O,inactive
4,O=c1[nH]c(=O)c2nc3ccccc3nc2[nH]1,inactive
5,NOCC(=O)O,inactive
6,NC(N)=NC(N)=Nc1ccccc1,inactive
7,CC1CCN(CC[C@H]2CCCN2S(=O)(=O)c2cccc(O)c2)CC1,inactive
8,CC(C)NCC(O)COc1ccc(CC(N)=O)cc1 (configuration not stated),inactive
9,N[C@H](C(=O)O)[C@H](O)C(=O)O,inactive
10,NC1C=CC=C(C(=O)O)C1 (configuration not stated),inactive
11,NCCC1CCCC(CCN)N1 (configuration not stated),inactive
12,CN(C)CCC(c1ccc(Br)cc1)c1ccccn1 (configuration not stated),inactive
13,NC(N)=NC(N)=Nc1cccc(Cl)c1,inactive
14,CC(=O)O[C@H]1CC2(C)[C@@H](C[C@@H](O)[C@H]3[C@@]4(C)CC[C@@H](O)[C@@H](C)[C@@H]4CC[C@@]32C)C1=C(CCC=C(C)C)C(=O)O (some centres not stated),inactive
15,CCN(CC)CCCCCCCCOC(=O)c1cc(OC)c(OC)c(OC)c1,inactive
16,COc1ccccc1N1CCN(CCCCNC(=O)c2ccc3ccccc3c2)CC1,inactive
17,C[C@H](O)C(=O)C1=Nc2c(nc(N)[nH]c2=O)NC1,inactive
18,c1ccc(CN2CCC3(CCCc4ccccc43)CC2)cc1,inactive
19,O=C(O)c1ccccc1Nc1ccccc1,inactive
20,NC(N)=[N+]1CCc2ccccc2C1,inactive
21,CC(N)=NCCCC[C@@H](N)C(=O)O,inactive
22,O=C(O)C1=CCCN(CCON=C(c2ccccc2)c2ccccc2)C1,inactive

# Reference: PubChem BioAssay (NCATS)
